# Assay results published in PubChem BioAssay (Tox21).
# Records with an inconclusive call do not appear. Where a call stands in place of a potency, no number is given. Active and inactive are the calls of the source. The call rests on the fitted dose curve; in most records, active means well fitted cell-killing curve with a large enough effect in the repeat runs; inconclusive means weak or mixed curves, or effect the other way; inactive means flat fitted curve, though single readings scatter.
# Assay: qHTS assay to identify small molecule agonists of the constitutive androstane receptor (CAR) signaling pathway - cell viability counter screen (AID 1224836); further: nearly all actives have a fitted effect of over 45% in size
# Conditions: HepG2-CYP2B6-hCAR viability, CellTiter-Fluor, 23 h, PK11195 added to every well; series mostly up to 92.4 µM
# Text: U.S. Tox21 Program National Center for Advancing Translational Sciences [NCATS] NIH Chemical Genomics Center [NCGC] U.S. Environmental Protection Agency [EPA] National Institutes of Environmental Health Sciences [NIEHS] National Toxicology Program [NTP] U.S. Food and Drug Administration [FDA] Tox21 Assay Overview: The constitutive androstane receptor (CAR) is a nuclear receptor which regulates multiple drug metabolizing enzymes (DMEs) and transporters. Activating CAR will generally increase the transcription and subsequent translation of CYP2B6 and CYP3A4. These two DMEs represent about 50% of the drug metabolizing potential in the body. […] Recently, there have also been studies performed indicating CARs role in energy metabolism and cancer therapy. Therefore, inducing CARs activity could have a potential effect on diabetes and cancer. Identifying environmental toxins and compounds which modulate CAR, through the use of the Tox21 10K compound collection, will be an important step in determining the toxicity and potential therapeutic effects these factors will have on the human body. To differentiate true CAR agonists from cytotoxic substances, the assay is multiplexed with a cell viability assay.
# Tox21 Assay Protocol Summary: A double-stable (hCAR and CYP2B6-2.2kb) transfected cell line, derived from human hepatoma (HepG2) cells, was utilized for the duration of the quantitative high-throughput screens. The HepG2-CYP2B6-hCAR cells were dispensed at 2500 cells/4 uL/well in 1536-well white solid bottom plates using a Multidrop Combi. After the assay plates were incubated at 37 C/5% CO2 for 4 hrs, 23 nL of compounds at 15 concentrations (from 5-48 columns) or positive control (from 1 to 4 columns) were transferred to the assay plates using a Pintool station. One uL of PK11195 (final concentration = 0.75 uM) was added, using a Flying Reagent Dispenser, inside each well. After a 23 hr incubation period at 37 C/5% CO2, 1 uL of CellTiter-Fluor reagent was added into each well of the assay plates using a Flying Reagent Dispenser. The fluorescence intensity in the plates was then measured using a ViewLux plate reader.
row,SMILES,Potency
1,CN(C)N=O,inactive
2,CC(C)C1(C)N=C(c2nc3ccccc3cc2C(=O)O)NC1=O (stereo not given),inactive
3,[N-]=[N+]=[N-],inactive
4,NCC(O)c1ccc(O)cc1 (stereo not given),inactive
5,C1CC2OC2CC1C1CO1 (stereo not given),inactive
6,CC(C)C#N,inactive
7,CCCCN(CC)C(=O)SCCC,inactive
8,CCOC(=O)c1ccccc1C(=O)OCC,inactive
9,CCC(C)(CC)c1cc(NC(=O)c2c(OC)cccc2OC)on1,inactive
10,Nc1c(Cl)c(Cl)nc(C(=O)O)c1Cl,inactive
11,CN(N=O)c1ccccc1,inactive
12,CC(Oc1ccc(Cl)cc1Cl)C(=O)O (stereo not given),inactive
13,CC(C)(Cl)Cl,inactive
14,CCCCCCCCCl,inactive
15,Nc1ccccc1C(=O)O,inactive
16,BrCCBr,inactive
17,CC(C)=C[C@@H]1[C@@H](C(=O)OCc2coc(Cc3ccccc3)c2)C1(C)C,inactive
18,CCN(CC)c1ccccc1,inactive
19,COC(=O)c1ccccc1N,inactive
20,Oc1ccccc1Cl,inactive

row,SMILES,Potency
1,CC1OC(C)OC(C)O1 (stereo not given),inactive
2,c1ccc(-c2ccccc2)cc1,inactive
3,c1cc2c3c(cccc3c1)CC2,inactive
4,c1ccc2c(c1)Oc1ccccc1O2,inactive
5,C#CC(C)(C)NC(=O)c1cc(Cl)cc(Cl)c1,inactive
6,O=C(NC(=O)c1c(F)cccc1F)Nc1cc(Cl)c(OC(F)(F)C(F)C(F)(F)F)cc1Cl (stereo not given),inactive
7,Cc1cccc([N+](=O)[O-])c1,inactive
8,CCCCCCCCCCCC#N,inactive
9,Nc1ccc(Br)cc1,inactive
10,CC(C)(C)OOC(C)(C)C,inactive
11,CCOP(=S)(OCC)SCCSCC,inactive
12,O=S(=O)(c1ccc(O)cc1)c1ccc(O)cc1,inactive
13,CC(Br)C(=O)O (stereo not given),inactive
14,ClCc1cccnc1,inactive
15,Cc1[nH]c(=O)n(C(C)(C)C)c(=O)c1Cl,inactive
16,C[C@]12CC[C@H]3[C@@H](CC[C@@]45O[C@@H]4C(O)=C(C#N)C[C@]35C)[C@@H]1CC[C@@H]2O,inactive
17,C=C(C)CCl,inactive
18,CC(=O)C=C(C)C,inactive
19,CCCCOC(=O)c1ccccc1C(=O)OCCCC,inactive
20,O=[N+]([O-])c1ccc(Oc2ccc(Cl)cc2Cl)cc1,inactive
